PLK1 PBD block – qHTS for Inhibitors of PLK1-PDB (polo-like kinase 1 - polo-box domain): Primary Screen | Serine/threonine-protein kinase PLK1 (Homo sapiens), P53350 | Plk1 PBD binding of FITC phosphopeptide, fluorescence polarization | Potency, µM, most hits filed as inhibitors | 2.8% of 360,000 active | AID 720504, 2013; note: series mostly up to about 57 µM; nearly all actives have a fitted effect of over 65% in size
G9a block – qHTS Assay for Inhibitors of Histone Lysine Methyltransferase G9a; Histone-lysine N-methyltransferase EHMT2 (Homo sapiens), Q96KQ7; G9a H3K9 monomethylation, AlphaScreen, 2 h; Potency, µM (top dose mostly 102 µM), most hits filed as inhibitors; 8.8% of 350,000 active; AID 504332, 2011; note: nearly all actives have a fitted effect of over 75% in size
Target sequence (Q96KQ7 913-1193 limits assumed): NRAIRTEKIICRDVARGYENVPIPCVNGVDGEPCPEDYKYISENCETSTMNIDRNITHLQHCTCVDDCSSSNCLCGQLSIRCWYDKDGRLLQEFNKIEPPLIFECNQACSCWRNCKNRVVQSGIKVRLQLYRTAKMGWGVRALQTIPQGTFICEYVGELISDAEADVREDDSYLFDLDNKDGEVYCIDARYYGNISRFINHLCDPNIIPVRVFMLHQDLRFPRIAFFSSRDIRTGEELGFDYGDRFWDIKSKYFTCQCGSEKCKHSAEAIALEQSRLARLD
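G9a (20 nM) was preincubated 15 min with compound, then reacted 2 h at room temperature with 500 nM biotin-H3K9 peptide and 20 µM SAM. Monomethyl-H3K9 detected by AlphaScreen using anti-H3K9me1 antibody.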
JMJD2A Tudor – qHTS Assay for Inhibitors of JMJD2A-Tudor Domain; 4.4% of 390,000 active; AID 504339, 2011; Lysine-specific demethylase 4A (Homo sapiens), O75164; Potency, µM (series often up to 114 µM), actives largely listed as inhibitors; AlphaScreen JMJD2A-Tudor / H3K4me3 peptide binding; note: nearly all actives have a fitted effect of over 50% in size
HP1b chromo inh – HTS for Inhibitors of HP1-beta Chromodomain Interactions with Methylated Histone Tails; AlphaScreen HP1-beta / biotin-H3K9me3 peptide binding; Potency, µM (top dose mostly 114 µM), most hits filed as inhibitors; 0.56% of 390,000 active; AID 540317, 2011; note: nearly all actives have a fitted effect of over 70% in size
Target sequence (P83916 whole entry, looked up): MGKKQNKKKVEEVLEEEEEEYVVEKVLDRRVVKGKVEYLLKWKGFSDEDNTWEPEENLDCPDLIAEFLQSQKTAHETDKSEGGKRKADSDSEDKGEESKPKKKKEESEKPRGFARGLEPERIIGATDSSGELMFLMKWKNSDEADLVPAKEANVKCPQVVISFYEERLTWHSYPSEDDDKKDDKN
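Compound inhibition of the preformed complex between 50 nM HP1-beta and 50 nM biotinylated H3K9me3 peptide was read by AlphaScreen. Buffer was PBS pH 7.4 with 0.01% Tween-20. Incubations ran 30 min at room temperature, with 10 ug/mL donor/acceptor beads.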
Sfp PPTase inh – qHTS Assay for Inhibitors of Bacillus subtilis Sfp phosphopantetheinyl transferase (PPTase). 4'-phosphopantetheinyl transferase ffp (Bacillus subtilis), Q9F4F7. Biochemical Sfp PPTase activity, qHTS. Potency, µM, most hits filed as inhibitors. 3.5% of 310,000 active. AID 1490, 2009;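 note: the enzyme is Sfp with the accession as filed and its product quenches rhodamine fluorescence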
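Fluorescence-quenching assay with 15 nM Sfp, 5 uM rhodamine-CoA and 12.5 uM BHQ-2-labelled ybbR peptide in pH 7.6 Hepes/MgCl2 buffer. Enzyme was pre-incubated with compound for 15 min at room temperature. Rate was taken from the 30-min fluorescence change (525/598 nm).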
BAZ2B inh – qHTS Assay for Inhibitors of BAZ2B; AID 504333, 2011; Bromodomain adjacent to zinc finger domain protein 2B (Homo sapiens), Q9UIF8; 4.4% of 360,000 active; AlphaScreen BAZ2B-H3K14Ac peptide displacement; Potency, µM (doses to about 114 µM), hits mostly inhibitors; note: nearly all actives have a fitted effect of over 60% in size
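Compounds, titrated to a top concentration of 110 uM, were incubated 30 min at room temperature with preformed BAZ2B/acetyl-K14 H3 peptide complex (50 nM each). Proximity signal was measured by AlphaScreen after 20 min with beads.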
A number is an active result; 0 = inactive; ? = inconclusive; - = no result shown; ! = a repeat was not active; [ ] = remark or other dose. In the library only some 12% were active in any assay of this set; here they are far more common. Calls come from the whole dose curve; as a rule, active = well fitted curve in the direction sought with a large enough effect; inconclusive = small, poorly fitted or top-dose-only effect, or another doubt; inactive = no such curve, though single readings can be large; an effect the other way counts as inactive or inconclusive.

SMILES	PLK1 PBD block	G9a block	JMJD2A Tudor	HP1b chromo inh	Sfp PPTase inh	BAZ2B inh
COc1cc(-c2nnc3sc(Cc4ccc(Cl)cc4)nn23)cc(OC)c1OC	24µM	-	0	0	-	-
CSCCC1NC(=O)N(CC(=O)Nc2c(Cl)cc(Cl)cc2Cl)C1=O (stereo not given)	8.44µM	0[12.7 µM]	0[11.4 µM]	0	0	0
CC(C)(C=O)C1=CC(=O)c2ccccc2C1=O	2.1µM	1.8µM	25µM	5µM	6.3µM	50µM
CC(C)Oc1ccc(CNC(=O)c2cnc3sc(N4CCCCCC4)nn3c2=O)cc1	-	0	0	0	-	0
CNC(=O)c1c(NC(=O)CCS(=O)(=O)c2ccc(C)cc2)sc2c1CCN(C(=O)OC)C2	?	50µM	0	0	-	0
COC(=O)c1cn(NC(=O)c2ccc(OC)c(OC)c2)c(=O)c2ccccc12	0	0	0	0	0	0
COc1ccc(F)cc1S(=O)(=O)NCCc1c(C)[nH]c2c(Cl)cccc12	-	0	0	0	-	?
Oc1cnc2ccccc2c1CN1CCOCC1	0	?	0	0	0	0
CC(C)=NNc1cc([N+](=O)[O-])cc2c1C(=O)N(C)S2=O (stereo not given)	0	44.7µM	0	0	15.8µM	0
CC(=O)OC1OCCOC1NC(=S)NCc1ccco1 (stereo not given)	0	-	?	0	22µM	0
CCOC(=O)N1CC=C2C(C#N)=C(N)C(C#N)(C#N)[C@H](c3cccs3)C2C1 (stereo not given in full)	0	0	0	0	0	0
COc1ccc(CN2CCN(C(=O)c3cccnc3)CC2)cc1Br	0	17.8µM	3.16µM	?	79.4µM	35.5µM
CC1=C(/C=C/C(C)=C/C=C/C(C)=C/CO)C(C)(C)CCC1	0	-	0	0	?	-
Cc1ccc(N=CC2=C(O)CC(c3ccco3)CC2=O)cc1 (stereo not given)	0	-	0	0	0	0
COc1ccccc1CNC(=O)CCn1cnc2ccccc2c1=O	-	16µM	56µM	?	-	50µM
C=CCn1c(-c2c[nH]c3ccccc23)n[nH]c1=S	0	4µM	6.3µM	0	0	0
CC1CCN(c2nc3ccc(C(=O)N4CCN(Cc5ccccc5)CC4)cc3s2)CC1	0	71µM	?	0	0	0
Cc1nc2oc(C(=O)c3ccc(Br)cc3)c(N)c2c2c1COC(C)(C)C2	0	25.1µM	0	0	0	0
O=[N+]([O-])c1cccc(-c2csc(Nc3ccccc3)n2)c1	0	40µM	?	0	0	?
CCC(C)N1CCN(S(=O)(=O)c2ccc(NC(C)=O)cc2)CC1 (stereo not given)	0	20µM	22µM	?	0	56µM
CCOc1ccc(S(=O)(=O)Nc2ccc3c(c2)CCCN3S(=O)(=O)c2ccc(C)cc2)cc1	-	?	0	0	-	56µM
CCc1ccc(-c2cc(C)no2)cc1S(=O)(=O)N1CCN(c2ccc(F)cc2)CC1	0	0	0	0	0	?
C#CCOCCOCCOCCNc1nc(N2CCN(C(=O)Cn3cc(CC(C)O)nn3)CC2)nc(N2CCN(C(=O)[C@H]([C@@H](C)CC)n3cc(CCCN=C(N)N)nn3)CC2)n1 (stereo not given in full)	0	50.1µM	0	0	0	?
CSc1ncc(-c2ccc(Cl)cc2)[nH]1	0	40µM	0	0	0	?
CCCCNC(=S)N/N=C/c1cccc(OCC)c1O	0	-	0	0	0	0
SMILES	PLK1 PBD block	G9a block	JMJD2A Tudor	HP1b chromo inh	Sfp PPTase inh	BAZ2B inh
Cc1noc(C)c1NC(=O)Nc1cccc2c1O[C@H](CN(C)C(=O)NC1CCCCC1)[C@@H](C)CN([C@H](C)CO)C2=O	0	-	0	0	-	-
Cc1nc2c(O)cccc2cc1CO	0	10µM	4.47µM	0	70.8µM	0
CNC(=S)N(CCc1c(C)[nH]c2ccc(OC)cc12)Cc1cc(OC)c(OC)c(OC)c1	0	50µM	?	0	0	45µM
Cc1cccc(-n2c(C)cc(/C=N\NC(=O)c3ccco3)c2C)c1	0	45µM	0	0	0	?
OCCN1CCN(CC/C=C2/c3ccccc3Sc3ccc(C(F)(F)F)cc32)CC1	0	11µM!	?	0	?	?
Nc1ncnc2c1ncn2C1CCCC(CO)O1 (stereo not given)	0	-	0	0	-	-
CCOc1ccc(-n2c(C)c(C(=O)O)c3cc(OC)ccc32)cc1	0	0	0	0	0	0
CCOc1ccc(-c2nonc2NC(=O)c2ccc(C)cc2)cc1OCC	-	0	0	0	-	0
COc1ccc(-n2nc(C(=O)N(C)c3cc(Cl)ccc3OC)c3c4ccccc4n(C)c3c2=O)cc1	-	0	0	0	-	-
N#C/C(=C/c1cn(-c2ccccc2)nc1-c1cccc(S(=O)(=O)N2CCOCC2)c1)C(=O)NCc1ccco1	0	0	0	0	0	0
COc1cccc(C(c2sc3ncnn3c2O)N2CCN(C(=O)c3ccco3)CC2)c1 (stereo not given)	0	0	0	0	0	0
COc1cc(C2CC(=O)Oc3c(C(CCN4CCOCC4)c4ccc(N(C)C)cc4)c(OC)cc(OC)c32)cc(OC)c1OC (stereo not given)	0	?	40µM	?	0	45µM
CCOC(=O)c1c(NC(=O)/C=C/C(=O)O)sc(C)c1-c1ccc(F)cc1	0	0	0	0	50µM	0
CCOC(=O)c1c(S(=O)(=O)NCC(=O)N2CCN(c3ccc(OC)cc3)CC2)c(C)n(C)c1C	0	-	0	0	0	?
COCCSc1ccccc1C(=O)N1CCCC1	0	0[2.33 µM]	0	0	0	0
Cc1nnc(SCC(=O)c2ccc(Br)cc2)s1	0	0	0	0	0	0
C[C@H]1/C=C\CC(=O)NCc2cccc(c2)CNC(=O)N[C@H]1c1ccccc1	-	-	-	-	0	-
CCCCN(C(=O)c1ccc(-c2ccc(Cl)cc2)o1)c1c(N)n(CCCC)c(=O)[nH]c1=O	0	0[12.7 µM]	0	0	-	0
COc1ccc(NC(=O)CSc2nc3c(sc4ccccc43)c(=O)n2CCCN2CCCC2)cc1	0	?	0	0	0	0
CCn1ncc(C2=NOC(C(=O)NCc3ccccc3)C2)c1C (stereo not given)	?	45µM	0	0	79µM	0
O=C(NCCc1ccccc1)c1ccc(Cn2c(SCc3cccc(F)c3)nc3cccnc32)cc1	-	0[12.7 µM]	0	0	-	0
CC(NC(=O)COc1ccc(/C=N/NS(=O)(=O)c2ccccc2)cc1)c1ccccc1 (stereo not given)	0	50.1µM	0	0	0	0
